This is one part of a sample in which hits are shown more often than they occur.
BL2 CD40 inh – CD40 pathway inhibition in BL2 cells; actives 0.94% (n = 83,000); AID 1053188; inhibition, % at 10 µM; BL2 NF-kB luciferase reporter, CD40L-induced, 4 h;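 active = mean inhibition of at least 50% with a set share of replicates also reaching that level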;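 also: 0% = neutral control wells and 100% = IKK inhibitor VII at 50 µM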
An asterisk follows results filed as active; [ ] = another dose, or the depositor's remark.

For Cn1cc(C(=O)c2ccccc2)cc1-c1nc2ccccc2n1C the results were BL2 CD40 inh -2.4.
C[C@H](CO)N1C[C@H](C)[C@@H](CN(C)C(=O)N[C@H](C)c2ccccc2)OCc2ccccc2-c2ccccc2C1=O was read as BL2 CD40 inh -9.6[25 µM].
For C[C@@H]1CN([C@@H](C)CO)C(=O)Cc2cc(NC(=O)CCCN(C)C)ccc2O[C@H]1CN(C)C the results were BL2 CD40 inh 16.0[25 µM].
`C[C@@H]1CCCCO[C@H](CN(C)Cc2ccc(C(F)(F)F)cc2)[C@H](C)CN([C@@H](C)CO)C(=O)c2cc(NS(=O)(=O)c3ccc(Cl)cc3)ccc2O1` gave BL2 CD40 inh 30.6.
For COc1ccccc1N(CC(=O)N(CC(C)C)CC(C)C)S(=O)(=O)c1cccs1 the results were BL2 CD40 inh 14.1.
Screening COc1cc(OC)c(C(=O)OCC(=O)Nc2c(C)n(C)n(-c3ccccc3)c2=O)cc1OC returned BL2 CD40 inh 9.8.
`COc1ccc(C(=O)Nc2ccc3ccccc3n2)c(OC)c1OC` gave BL2 CD40 inh 51.4*.
For O=C(c1ccc(-c2nc3ccccc3s2)s1)N1CCOCC1 the results were BL2 CD40 inh 88.1*.
COc1ccc(C(=O)N2C[C@@H]3[C@H](c4ccccc42)[C@@H](CO)N3C(=O)c2cccc(F)c2)cc1 was read as BL2 CD40 inh 1.5.
For CCNC(=O)COC(=O)c1ccc(-c2nc3ccccc3s2)s1 the results were BL2 CD40 inh -56.1.
`O=C(O)C[C@@H]1C[C@H]2c3cc(NS(=O)(=O)c4ccc(F)cc4)ccc3O[C@H]2[C@@H](CO)O1` gave BL2 CD40 inh -5.0[25 µM].
`COc1ccc(CN(C)C[C@H]2Oc3ccc(NC(=O)Cc4cn(C)c5ccccc45)cc3CC(=O)N([C@@H](C)CO)C[C@@H]2C)cc1` gave BL2 CD40 inh 5.9.
O=C(C[C@H]1C[C@H]2c3cc(NC(=O)c4ccc5c(c4)OCO5)ccc3O[C@H]2[C@H](CO)O1)NCC(F)(F)F was read as BL2 CD40 inh 4.8[25 µM].
Screening CCOC(=O)N1CCN(Cc2ccc(O)c3ncccc23)CC1 returned BL2 CD40 inh 65.2*.
Screening CC(C)NC(=O)N1C[C@@H]2C(c3ccc(Br)cc3)[C@H](C1)N2CC(F)(F)F (stereo partly drawn) returned BL2 CD40 inh -0.9.
For O=C(O)c1cc(-c2ccccc2)nc2ccccc12 the results were BL2 CD40 inh -3.7.
Screening CO[C@@H]1CN(C)C(=O)c2cc(NC(=O)c3nc4ccccc4s3)ccc2OC[C@H](C)N(Cc2cccnc2)C[C@H]1C returned BL2 CD40 inh 9.3.
Screening COc1ccccc1-c1ccc([C@H]2[C@@H](CO)N3CCCCN(C(=O)NC4CCCC4)C[C@H]23)cc1 returned BL2 CD40 inh 6.7[25 µM].
For CCS(=O)(=O)Nc1ccc2c(c1)C(=O)N(C)[C@@H]1CC[C@H](CC(=O)N3CCN(C)CC3)O[C@H]1CO2 the results were BL2 CD40 inh -5.3[25 µM].
`CC(C)NC(=O)N(C)C[C@@H]1OCCCC[C@H](C)Oc2ccc(NC(=O)NC3CCCCC3)cc2C(=O)N([C@@H](C)CO)C[C@H]1C` gave BL2 CD40 inh 1.9.
`CC(=O)NCCc1ccc(C(=O)COC(=O)c2cccs2)cc1` gave BL2 CD40 inh 77.2*.
CC(C)=NNc1ncnc2nc[nH]c12 was read as BL2 CD40 inh -16.8.
`COc1ccc(C(=O)/C=C/C(=O)N(CC(=O)NC2CCCCC2)Cc2ccc(F)cc2)c(O)c1` gave BL2 CD40 inh 37.6*.
Screening C[C@H]1CN([C@@H](C)CO)C(=O)c2ccccc2-c2ccccc2CO[C@@H]1CN(C)Cc1ccncc1 returned BL2 CD40 inh 0.1.
Screening CN1c2ccc(-c3cccc(F)c3)cc2[C@H]2[C@H](CCN2C(=O)C2CCCC2)[C@H]1CO returned BL2 CD40 inh 54.0*.
O=C(Nc1nnc(C2CC2)s1)C1CC(=O)N(c2ccc3c(c2)OCCO3)C1 (stereo not drawn) was read as BL2 CD40 inh 51.2*.
For CO[C@@H]1CN(C)C(=O)c2cc(NC(=O)C3CC3)ccc2OC[C@H](C)N(CC2CCCC2)C[C@@H]1C the results were BL2 CD40 inh -5.8.
Screening O=C(N/N=C/c1ccc2c(c1)OCO2)c1ccc2c(c1)OCO2 returned BL2 CD40 inh -62.3.
`CCCc1c(C(=O)OCC)[nH]c2c1C(=O)CCC2` gave BL2 CD40 inh 4.6.
For O=C(C1CCC1)N1CC(=O)N2[C@H](CO)[C@H](c3ccc(C#CCc4ccccc4)cc3)[C@H]2C1 the results were BL2 CD40 inh 70.6*.
For CCCCn1c(=N)n(CC(=O)O)c2ccccc21 the results were BL2 CD40 inh 6.4.
Cc1cc(S(=O)(=O)c2ccc(Cl)cc2)nc(S(=O)(=O)c2ccc(Cl)cc2)c1C#N was read as BL2 CD40 inh 112.3*.
`Cc1cc(C)nc(NC(N)=NC(C)c2ccccc2)n1` (stereo not drawn) gave BL2 CD40 inh 26.0.
For N#C[C@H]1[C@H](c2ccccc2C2=CCCCC2)[C@H](CO)N1S(=O)(=O)c1cccc(F)c1 the results were BL2 CD40 inh 15.2.
Screening CN1c2ccc(-c3cccc(F)c3)cc2[C@H]2[C@H](CCN2C(=O)C2CCC2)[C@H]1CO returned BL2 CD40 inh 37.7[25 µM].
COc1ccc2c3c([nH]c2c1)[C@H](CO)N(C(=O)Nc1ccc(F)cc1)CC31CN(S(=O)(=O)c2ccc(C)cc2)C1 was read as BL2 CD40 inh 18.3[25 µM].
For COc1ccc(NC(=O)c2ccc(OCC3CCCO3)cc2)cc1OC (stereo not drawn) the results were BL2 CD40 inh -27.7.
Screening CCSC1=NC(C)(C)C=C(C)N1 returned BL2 CD40 inh 7.0.
`CC1=CC(C)(C)N=C(Nc2nc(C)c3cc(C)cc(C)c3n2)N1` gave BL2 CD40 inh 48.1*.

Compound activity from PubChem BioAssay.
